{
  "source": "PubChem BioAssay (NCATS)",
  "note": "Inconclusive results are not listed. Activity calls are given as the source filed them. Calls come from the whole dose curve; as a rule, active = well fitted inhibition curve with a large enough effect; inconclusive = small, poorly fitted or top-dose-only effect; inactive = no such curve, though single readings can be large or run the other way. Residues, ends and D or L forms follow the SMILES beside them. Potency is the fitted concentration of half-maximal effect.",
  "data": [
    {"assay": "BET inhibitor-based combinations targeting novel dependencies in MECOM-rearranged (r) AML: MV-4-11 cell line (AID 2202233); note: nearly all actives have a fitted effect of over 45% in size", "conditions": "MV-4-11 AML viability, CellTiter-Glo luminescence, 48 h; series mostly up to 46 µM", "outline": "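Each compound is tested in an 11-point concentration series against 500 seeded cells/well for 48 hr. The luminescent viability signal is normalized to DMSO and blank wells, then reduced to AUC and a cell-line-centred Z-AUC.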", "values": [
      {"smiles": "CN(C)c1ccc(O)c2c1C[C@H]1C[C@H]3[C@H](N(C)C)C(=O)C(C(N)=O)=C(O)[C@@]3(O)C(=O)C1=C2O", "Potency": "inactive"},
      {"smiles": "Cc1c(-c2ccc(-c3ccccc3F)cc2)nc2ccc(F)cc2c1C(=O)O", "Potency": "0.209 µM (active)"},
      {"smiles": "N[C@@H](CCC(=O)O)C(=O)N[C@@H](Cc1c[nH]c2ccccc12)C(=O)O", "note": "(H-Glu-Trp-OH)", "Potency": "inactive"},
      {"smiles": "CCCCN(CCCC)CCC(O)c1cc2c(Cl)cc(Cl)cc2c2cc(C(F)(F)F)ccc12", "note": "(stereo not given)", "Potency": "18.6 µM (active)"},
      {"smiles": "CCn1c(=O)c(-c2ccc(-c3cncc(C)n3)cc2Cl)cc2cnc(NCCC3CCN(C)CC3)nc21", "Potency": "1.18 µM (active)"},
      {"smiles": "C[C@@H](O)[C@@H](C)Oc1nc(Nc2ccc(S(=N)(=O)C3CC3)cc2)ncc1C(F)(F)F", "note": "(stereo not given in full)", "Potency": "14.8 µM (active)"},
      {"smiles": "Cc1[nH]c(/C=C2\\C(=O)Nc3ccc(S(=O)(=O)Cc4c(Cl)cccc4Cl)cc32)c(C)c1C(=O)N1CCC[C@@H]1CN1CCCC1", "Potency": "5.9 µM (active)"},
      {"smiles": "Cc1ccc(-c2nc(N)nc3c2nnn3Cc2cccc(CO[C@H]3CCOC3)n2)o1", "Potency": "inactive"},
      {"smiles": "Cc1c(-c2c(-c3ccc(F)o3)sc3ncnc(O[C@@H](Cc4ccccc4OCc4ccnn4CC(F)(F)F)C(=O)O)c23)ccc(OCCN2CCN(C)CC2)c1Cl", "Potency": "0.0235 µM (active)"},
      {"smiles": "COc1cc(C(=O)NC(N)=Nc2ccc(C)c(NC(=O)c3ccc(-c4ccccc4)cc3)c2)cc(OC)c1OC", "Potency": "18.6 µM (active)"},
      {"smiles": "CS(=O)(=O)c1ccc(-c2cnc(NCc3ccco3)n3cnnc23)cc1", "Potency": "inactive"},
      {"smiles": "Fc1cccc(-n2cnc3c(NCc4nc5c(F)c(F)ccc5[nH]4)nc(N4CCOCC4)nc32)c1", "Potency": "0.263 µM (active)"},
      {"smiles": "Cc1ccc(Nc2cc(N[C@@H]3CCCC[C@@H]3N)nnc2C(N)=O)nc1C", "Potency": "3.72 µM (active)"},
      {"smiles": "CCNC(=O)Nc1ccc(Oc2ncnc(N)c2/C=N/OC)cc1Cl", "Potency": "18.6 µM (active)"},
      {"smiles": "O=c1oc2c(C3OCCCO3)c(O)ccc2c2c1CNCC2", "Potency": "inactive"},
      {"smiles": "COC(=O)[C@H](CCCN=C(N)N)NS(=O)(=O)c1ccc(C)cc1", "Potency": "inactive"},
      {"smiles": "C[C@@H]1CC[C@@]2(OC1)OC1CC3C4CC=C5CC(O)CCC5(C)C4CCC3(C)C1[C@@H]2C", "note": "(stereo not given in full)", "Potency": "inactive"},
      {"smiles": "CNC(=O)c1ccc(N2C(=S)N(c3ccc(C#N)c(C(F)(F)F)c3)C(=O)C2(C)C)cc1F", "Potency": "18.6 µM (active)"},
      {"smiles": "CN(C)CCOc1ccc(-c2nc(-c3ccc4c(c3)CC/C4=N\\O)c(-c3ccncc3)[nH]2)cc1", "Potency": "16.6 µM (active)"},
      {"smiles": "Cc1ccc(-c2ccc(C)cn2)nc1", "Potency": "inactive"},
      {"smiles": "Cc1ccc(F)c(NC(=O)Nc2ccc(-c3cccc4[nH]nc(N)c34)cc2)c1", "Potency": "0.0074 µM (active)"},
      {"smiles": "COc1cc(OCc2cccc(-c3ccccc3)c2C)cc(OC)c1CN1CCCC[C@H]1C(=O)O", "Potency": "20.9 µM (active)"},
      {"smiles": "COc1ccc2[nH]c(C(=O)N3CCC(CC(C)(C)O)CC3)cc2c1", "Potency": "inactive"},
      {"smiles": "COc1ccc(Cl)cc1-c1cc(=O)[nH]c(=S)n1CC(N)=O", "Potency": "inactive"},
      {"smiles": "CCC(=O)N1CCOc2c(cc(-c3cc(OC)cc(OC)c3)cc2C(=O)N[C@H]2CCCN(C)C2)C1", "Potency": "10.5 µM (active)"},
      {"smiles": "Clc1ccc(C(Cn2ccnc2)OCc2ccsc2Cl)c(Cl)c1", "note": "(stereo not given)", "Potency": "23.5 µM (active)"},
      {"smiles": "CONC(=O)Nc1ccc(-c2sc3c(c2CN(C)C)c(=O)n(-c2ccc(OC)nn2)c(=O)n3Cc2c(F)cccc2F)cc1", "Potency": "inactive"},
      {"smiles": "Nc1ncccc1-c1nc2ccc(-c3ccccc3)nc2n1-c1ccc(C2(N)CCC2)cc1", "Potency": "11.8 µM (active)"},
      {"smiles": "Cc1ccc(-c2ncc(Cl)cc2-c2ccc(S(C)(=O)=O)cc2)cn1", "Potency": "inactive"},
      {"smiles": "COc1c(Nc2ncc(Cl)c(N[C@H]3[C@H](C(N)=O)[C@@H]4C=C[C@@H]3C4)n2)ccc2c1CCC(N1CCOCC1)CC2", "note": "(stereo not given in full)", "Potency": "0.525 µM (active)"},
      {"smiles": "COc1cc(NS(C)(=O)=O)ccc1Nc1c2ccccc2nc2ccccc12", "Potency": "0.0661 µM (active)"},
      {"smiles": "Cc1ccc([C@@H]2O[C@H](CO)[C@@H](O)[C@H](O)[C@H]2O)cc1Cc1ccc(-c2ccc(F)cc2)s1", "Potency": "13.2 µM (active)"},
      {"smiles": "O=C(/C=C/c1ccc(Cl)cc1)N1CCC2(CC1)CN(Cc1ccc(Cl)c(Cl)c1)C(=O)O2", "Potency": "20.9 µM (active)"},
      {"smiles": "C[C@H]1CN(C2COC2)CCN1c1ccc(Nc2cc(-c3ccnc(N4CCn5c(cc6c5CC(C)(C)C6)C4=O)c3CO)cn(C)c2=O)nc1", "Potency": "14.8 µM (active)"},
      {"smiles": "O=C(Nc1cccc(Nc2ncc(Br)c(NCCc3cnc[nH]3)n2)c1)N1CCCC1", "Potency": "0.118 µM (active)"},
      {"smiles": "CCOC(=O)[C@H](CCc1ccccc1)N[C@H]1CCc2ccccc2N(CC(=O)O)C1=O", "Potency": "7.42 µM (active)"},
      {"smiles": "Cc1c(CN2CCN(C(=O)[C@H](C)O)CC2)sc2c(N3CCOCC3)nc(-c3cnc(N)nc3)nc12", "Potency": "0.525 µM (active)"},
      {"smiles": "CCN(CC)CCNc1ccc(C)c2sc3ccccc3c(=O)c12", "Potency": "7.42 µM (active)"},
      {"smiles": "CC1=C2C[C@H]3[C@@H](CC[C@@H]4C[C@H](NS(C)(=O)=O)CC[C@@]43C)[C@@H]2CC[C@@]2(C1)O[C@@H]1C[C@H](C)CN[C@H]1[C@H]2C", "Potency": "16.6 µM (active)"},
      {"smiles": "C=CCNC1=C2C[C@@H](C)C[C@H](OC)[C@H](O)[C@@H](C)/C=C(\\C)[C@H](OC(N)=O)[C@@H](OC)/C=C\\C=C(/C)C(=O)NC(=CC1=O)C2=O", "Potency": "1.86 µM (active)"}
    ]}
  ]
}
